In PubChem BioAssay AID651642 (Sanford-Burnham Center for Chemical Genomics, 2012):
Calls of active or inactive are those of the source.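 How the source made its calls: active means average half-effect concentration of 10 µM or less in every one of the four cell panels; inactive means the rest.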

tested on: H9c2; assay: protection of cardiomyocytes from stress damage, SAR follow-up, cell-based, panel, H9c2 and HL-1, H2O2, 2-deoxyglucose, ATP luminescence (AID 651642); conditions: H9c2/HL-1 cardiomyocyte H2O2 oxidative damage, mean of runs, with H2O2

Row | SMILES | outcome
1 | CCOC(=O)c1cccc(NC(=O)CNC(=O)c2cc(-c3cc(OC)c(OC)c(OC)c3)nc3ccccc23)c1 | inactive
2 | CCOC(=O)c1cccc(NC(=O)CNC(=O)c2cc(-c3cc(OC)c(OC)c(OC)c3)nc3ccc(F)cc23)c1 | active
3 | COc1ccc2c(c1OC)C(=O)N1c3ccccc3C(=O)N(Cc3c(Cl)cccc3Cl)C21 (stereo not drawn) | inactive
4 | COc1ccc2nc(-c3cc(OC)c(OC)c(OC)c3)cc(C(=O)Nc3cccc(C(C)=O)c3)c2c1 | inactive
5 | COc1ccc2c(c1OC)C(=O)N1c3ccccc3C(=O)N(Cc3ccccc3)C21 (stereo not drawn) | inactive
6 | COc1ccc2c(c1OC)C(=O)N1c3ccccc3C(=O)N(Cc3cccc(C)c3)C21 (stereo not drawn) | inactive
7 | COc1cc(-c2cc(C(=O)Nc3cccc(C#N)c3)c3ccccc3n2)cc(OC)c1OC | inactive
8 | COc1ccc2c(c1OC)C(=O)N1c3ccccc3C(=O)N(Cc3ccc(C)cc3C)C21 (stereo not drawn) | inactive
9 | COc1cc(-c2cc(C(=O)Nc3cccc(C(=O)N4CCOCC4)c3)c3ccccc3n2)cc(OC)c1OC | active
10 | COc1ccc2nc(-c3cc(OC)c(OC)c(OC)c3)cc(C(=O)NCC(=O)Nc3cccc(C(C)=O)c3)c2c1 | inactive
11 | COc1ccc2c(c1OC)C(=O)N1c3ccccc3C(=O)N(Cc3ccccn3)C21 (stereo not drawn) | inactive
12 | CCOC(=O)c1cccc(NC(=O)c2cc(-c3cc(OC)c(OC)c(OC)c3)nc3ccccc23)c1 | inactive
13 | COc1cc(-c2cc(C(=O)Nc3cccc(C(N)=O)c3)c3ccccc3n2)cc(OC)c1OC | active
14 | COc1ccc2c(c1OC)C(=O)N1c3ccccc3C(=O)N(Cc3ccncc3)C21 (stereo not drawn) | inactive
15 | COc1cc(-c2cc(C(=O)Nc3cccc(C(C)=O)c3)c3cc(C)ccc3n2)cc(OC)c1OC | active
16 | CCOC(=O)c1cccc(NC(=O)c2cc(-c3cc(OC)c(OC)c(OC)c3)nc3ccc(C)cc23)c1 | active
17 | COc1ccc2c(c1OC)C(=O)N1c3ccccc3C(=O)N(Cc3ccc(C)cc3)C21 (stereo not drawn) | inactive
18 | CCOC(=O)c1cccc(NC(=O)CNC(=O)c2cc(-c3cc(OC)c(OC)c(OC)c3)nc3c(Cl)cccc23)c1 | inactive
